An excerpt weighted towards active compounds, which were near 5.7% of everything screened.
A549 viability: A549 cytotoxicity, counter-screen for Nrf2 inhibitors; A549 ARE-Fluc cells, CellTiter-Fluor viability, 18-24 h; Potency, µM (series often up to 46 µM), for the others: top-dose activity change, negative = cytotoxicity, hits mostly inhibitors; 390,000 tested, 0.16% active; further: potency means the concentration at half of the fitted maximal effect
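Cytotoxicity counterscreen: CellTiter-Fluor fluorescence was measured in A549 ARE_Fluc cells after 18-24 h of compound exposure in a concentration series. The subsequent BugLite luminescent read reports ARE-luciferase activity.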
PI4K2A block: blocks human PI4K2A kinase activity | Q9BTU6 | purified PI4K2A, ADP-Glo luminescence, 1 h; hits give low values | activity change, negative = inhibition, % at 76.9 µM | 420,000 tested, 0.13% active | AID 1346378; in the data active means activity change below about -50%; inconclusive means mostly about -30% to -49%;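 further: -100% = wells without enzyme as full effect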
Target sequence (Q9BTU6 whole entry, looked up): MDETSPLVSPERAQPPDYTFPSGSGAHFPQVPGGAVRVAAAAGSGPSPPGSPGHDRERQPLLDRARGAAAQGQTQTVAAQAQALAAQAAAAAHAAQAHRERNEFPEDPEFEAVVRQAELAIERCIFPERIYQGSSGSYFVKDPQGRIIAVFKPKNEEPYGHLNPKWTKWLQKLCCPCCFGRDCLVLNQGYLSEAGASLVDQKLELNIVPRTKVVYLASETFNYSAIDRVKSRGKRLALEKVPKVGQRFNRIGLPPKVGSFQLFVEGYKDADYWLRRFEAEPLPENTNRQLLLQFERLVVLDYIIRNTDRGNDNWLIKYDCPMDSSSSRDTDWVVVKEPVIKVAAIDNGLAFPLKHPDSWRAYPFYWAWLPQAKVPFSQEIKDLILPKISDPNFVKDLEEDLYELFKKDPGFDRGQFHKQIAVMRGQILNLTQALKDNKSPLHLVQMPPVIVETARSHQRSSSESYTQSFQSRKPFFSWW
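Compounds are screened against recombinant PI4K2A using PI as substrate and ATP, the latter dispensed at 300 microM. Reactions run one hour at ambient temperature before ADP-Glo detection; full inhibition defined by wells lacking enzyme.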
Nrf2 inh: blocks Nrf2 signaling; 360,000 tested, 2.1% active; Potency, µM (titrated, usually from 46 µM), for inactives: top-dose activity change, negative = inhibition, hits mostly inhibitors; AID 504444; A549 ARE-Fluc reporter, luciferase luminescence, 18-24 h; further: potency means the concentration at half of the fitted maximal effect; nearly all actives have a fitted effect of over 60% in size
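Two sequential reads on A549 ARE_Fluc cells exposed to compound for 18-24 h: a CellTiter-Fluor fluorescence read for viability, then a luciferase luminescence read for Nrf2/ARE activity.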
Giardia kill: kills Giardia lamblia. Giardia lamblia trophozoite viability. activity change, % at 7.66 µM, hits read low. 340,000 tested, 0.15% active; in the data active means activity change below about -80%; inconclusive means between about -30% and that limit;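 further: parasites exposed to compound for two days anaerobically before the ATP read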
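Giardia trophozoites, 100 cells per well, were exposed to compounds for 48 hrs at 37 deg C under anaerobic conditions; viability was then read as ATP content by bioluminescence after 15-30 min at room temperature.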
KB-3-1 tox: kills parental KB-3-1 adenocarcinoma cells; 400,000 tested, 1.4% active; Potency, µM (doses to about 46.1 µM), hits mostly cytotoxic; AID 1347075; KB-3-1 viability, CellTiter-Glo ATP luminescence, 72 h; further: potency means the concentration at half of the fitted maximal effect; nearly all actives have a fitted effect of over 60% in size
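Cells are dispensed, compounds pinned in, plates held at 37 °C for 72 h, then CellTiter-Glo is added and luminescence read after 10 minutes. Cell line: parental KB-3-1 in phenol-red-free DMEM, 10% FBS.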
KB-V1 MDR tox: KB-V1 MDR subline cytotoxicity; AID 1347076; KB-V1 MDR cells viability, CellTiter-Glo, 72 h; 400,000 tested, 3.4% active; Potency, µM (series often up to 46.1 µM), most hits filed as cytotoxic; further: potency means the concentration at half of the fitted maximal effect; nearly all actives have a fitted effect of over 60% in size
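qHTS viability screen in drug-selected KB-V1 MDR cells: 72 h compound treatment at 37 degrees C, ATP luminescence end point.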
The depositor's hits bear a star; i = inactive; ? = inconclusive; · = not tested or not shown. Unless noted, the call rests on the fitted dose curve; in most records, active means well fitted curve in the direction sought with a large enough effect; inconclusive means small, poorly fitted or top-dose-only effect, or another doubt; inactive means no such curve, though single readings can be large; an effect the other way counts as inactive or inconclusive. Unless noted, on the % scale 0 is the no-effect control and ±100 the full control effect.

SMILES	A549 viability	PI4K2A block	Nrf2 inh	Giardia kill	KB-3-1 tox	KB-V1 MDR tox
CC(=O)c1c(C)[nH]c(C(=O)OC(C)C(=O)Nc2ccc(C)c(S(=O)(=O)N3CCOCC3)c2)c1C (centres undefined)	-7%	1	0%	6	i	i
CCOC(=O)[C@]12CCCCC/C=C\1N(Cc1ccc(OC)cc1)C(=O)[C@H]2CC(=O)NCC12CC3CC(CC(C3)C1)C2	·	2	·	·	·	·
Oc1ccc(CNc2ccccc2C(F)(F)F)c2cccnc12	-1%	-14	?	·	·	·
O=C(Nc1sc2c(c1C(=O)NCc1cccnc1)CCCC2)c1ccco1	1%	-5	7%	18	i	23µM*
CC(=O)Nc1ccc(-c2ccnc3c2CC(C(=O)NCCc2ccccc2)O3)cc1 (centres undefined)	·	3	·	·	i	i
CN(Cc1ccc(OC(F)F)cc1)C(=O)C1CCN(S(=O)(=O)c2ccc3c(c2)OCCO3)CC1	-2%	-1	23µM*	1	i	i
COc1ccc(O)c(C(=O)CC(=O)c2ccc(F)cc2)c1	-8%	-10	?	-25	?	2.9µM*
Nc1cc(N2CCCC2)c(Cl)cc1[N+](=O)[O-]	-8%	-2	-3%	-10	?	8.2µM*
Cc1ccc(S(=O)(=O)N2CCC(C(=O)N/N=C/c3ccccc3[N+](=O)[O-])CC2)cc1	-3%	-8	-22%	-24	i	13µM*
O=C(COC(=O)C12CC3CC(CC(Cl)(C3)C1)C2)NCc1ccco1	-2%	·	2%	8	·	·
COc1cccc(-c2cc(NC=O)c3ncc(-c4ccc(OC)c(OC)c4)n3c2)c1	·	-1	·	·	13µM*	15µM*
Nc1nc(Cl)cc(N2CCC(c3cc(-c4ccc(Cl)cc4Cl)n[nH]3)CC2)n1	?	-1	10µM*	0	?	23µM*
Cc1cc(S(=O)(=O)N2CCC(NC(=O)C34CC5CC(CC(C5)C3)C4)CC2)ccc1-n1cnnn1	-4%	5	-8%	-7	i	9.2µM*
CCc1cc(=O)oc2cc3occ(-c4ccc(OC)c(F)c4)c3cc12	?	-2	-26%	13	18µM*	1.6µM*
CCS(=O)(=O)Nc1cccc(C2=NN(C(=O)c3ccco3)C(c3ccco3)C2)c1 (centres undefined)	2%	-9	?	8	8.2µM*	i
COc1ccc(S(=O)(=O)Nc2ccc(N3CCOCC3)cc2)cc1	8%	1	?	-9	i	i
COc1cccc(C(=O)Nc2ccccc2C(=O)NC2CC2)c1	-4%	-1	10%	2	i	i
O=C1N/C(=N\N=C\c2cccnc2)SC1Cc1ccc(SC(F)F)cc1 (centres undefined)	-21%	2	16µM*	0	?	4.1µM*
COCCNc1nc2c(c(=O)n(C)c(=O)n2C)n1Cc1cccc(C(F)(F)F)c1	-20%	0	16µM*	-14	?	i
O=C(Nc1nc(-c2cccs2)c(C(=O)C(F)(F)F)s1)c1ccccc1	-19%	0	21µM*	-3	?	i
O=C(Nc1cccc(C(=O)N2CCN(c3ccc(F)cc3)CC2)c1)c1nsc2ccccc12	-7%	-1	·	·	i	i
O=c1[nH]c2ccccc2c(=O)n1CCCl	·	-5	·	·	·	·
O=C(Nc1cccc(NC(=O)c2cccs2)c1)c1ccco1	-2%	6	7%	17	i	15µM*
COc1ccc(CN(C(=S)Nc2ccccc2)C2CC(=O)N(c3ccc(Cl)cc3)C2=O)cc1 (centres undefined)	?	0	?	1	?	i
CC1(C)S[C@@H]2[C@H](NC(=O)C(c3ccccc3)S(=O)(=O)O)C(=O)N2[C@H]1C(=O)O (some centres undefined)	·	1	·	·	·	·
SMILES	A549 viability	PI4K2A block	Nrf2 inh	Giardia kill	KB-3-1 tox	KB-V1 MDR tox
CCCn1c2c(c(=N)c3c1CCC3)CCC2	-17%	-2	7.3µM*	6	?	i
Cc1ccc(C(=O)N2CCCN(c3nc4cc5c(cc4cc3C#N)OCO5)CC2)cc1	-3%	-5	?	-6	?	23µM*
O=C(Nc1nc2cc3c(cc2s1)OCCO3)c1ccco1	-8%	-25	?	?	?	12µM*
Cc1cc(-c2n[nH]c(=S)n2N=Cc2c3ccccc3cc3ccccc23)n[nH]1	·	-5	·	·	·	·
Cc1cccc(N2CCN(C(=O)Cn3ncc4c3-c3cc(C)ccc3OC4)CC2C)c1 (centres undefined)	-6%	-3	-12%	·	i	i
COc1cc(/C=N/NC(=O)c2ccccc2O)ccc1OCC(=O)Nc1ccccc1	-7%	-20	?	6	i	i
O=C(C[n+]1ccccc1Br)c1ccc(F)cc1	·	·	·	·	i	i
Cc1ccc(-n2nc(C)c3c2C(Br)C(C)(C)CC3=O)nc1 (centres undefined)	-14%	-6	7.3µM*	35	i	i
COc1ccc(NS(=O)(=O)c2ccc3c(c2)CCCN3C(=O)C2CCC2)cc1OC	-9%	0	·	·	2.6µM*	?
O=c1[nH]c2cc3c(cc2cc1CN(Cc1ccccc1)Cc1nnnn1Cc1ccco1)OCCO3	-7%	-10	-22%	-19	i	23µM*
CC(C)n1nnnc1C1(C)CSCC(=O)N1Cc1cccc(F)c1 (centres undefined)	·	-3	·	·	·	·
Cc1ccc(N(CC(=O)NC2CCCC2)C(=O)CCCC(=O)Nc2ccccn2)cc1C	-7%	9	8%	8	i	i
c1ccc(-c2ccc(-c3nc(-c4cccnc4)no3)cc2)cc1	21%	-2	?	-5	i	16µM*
FC(F)(Cl)c1nnc2ccc(Cl)nn12	9%	-13	1%	-3	6.5µM*	?
Nc1nc(-c2cccnc2)nc2sc3c(c12)CCCC3	1%	-1	?	-12	i	?
CC1(C(=O)NCc2cccc(Cl)c2)Cc2c(-c3ccc4c(c3)OCO4)ccnc2O1 (centres undefined)	·	7	·	·	?	?
C=C(C)COc1ccc(-c2[nH]ncc2-c2ccc(OC)cc2)c(O)c1	3%	-4	1%	0	i	i
COc1ccc(-c2nc(NC(=O)Cn3ccc(C(F)(F)F)n3)sc2C)cc1	?	-1	21µM*	-1	i	i
COc1ccc(S(=O)(=O)N2c3ccccc3OCC2c2ccccc2)cc1 (centres undefined)	?	0	?	5	8.2µM*	5.8µM*
CCCCN(C)c1nnc(NC(=O)Nc2cccc(C(C)=O)c2)s1	2%	-3	-23%	·	?	i
CC(=O)N1c2ccc(S(=O)(=O)N3CCCC(C(=O)N4CCC(C)CC4)C3)cc2CC1C (centres undefined)	-14%	1	21µM*	18	i	21µM*

Screens as filed in PubChem.
